Results from PubChem BioAssay (EPA / NIEHS).
Results filed as inconclusive are left out. The source made the active and inactive calls. How the source made its calls, unless noted: active means hit-call score of the fitted dose curve at least 0.9, where 1 is the maximum; inactive means score below 0.9.

Columns and labels:
[1] = CCTE_Mundy_HCI_Cortical_Synap_Neur_Matur_NeuriteLength: CCTE's Synaptogenesis and Neurite Maturation Assay in rat cortical cells for Neurite Length, Mundy Lab (AID 2284214)
Method in brief: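 Cultures of rat primary cortical cells received chemical at DIV 7 and were fixed at DIV 12, after glial arrest with AraC at DIV 5. Neurite length was measured by automated imaging of MAP2 immunofluorescence.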

[2] = CCTE_Mundy_HCI_Cortical_Synap_Neur_Matur_NeuriteSpotCountPerNeuron: CCTE's Synaptogenesis and Neurite Maturation Assay in rat cortical cells for Neurite Spot Count per Neuron Count, Mundy Lab (AID 2284215)
Method in brief: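 Developing rat cortical neurons, with glia suppressed by AraC, are exposed to chemicals from DIV 7 to DIV 12. Automated fluorescence imaging of MAP2-labelled neurites and synaptophysin puncta yields a count per neuron, normalised against DMSO wells.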

[3] = CCTE_Mundy_HCI_Cortical_Synap_Neur_Matur_SynapseCount: CCTE's Synaptogenesis and Neurite Maturation Assay in rat cortical cells for Synapse Count, Mundy Lab (AID 2284218)
Method in brief: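 Cells were plated, allowed 2 hr to attach, treated with AraC at DIV 5, then exposed to chemicals from DIV 7 until DIV 12. After fixation and MAP2/synaptophysin immunolabelling, synapses per neuron were quantified by automated imaging against DMSO.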

[4] = CCTE_Mundy_HCI_Cortical_Synap_Neur_Matur_NeuriteCount: CCTE's Synaptogenesis and Neurite Maturation Assay in rat cortical cells for Neurite Count, Mundy Lab (AID 2284222);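 further: exposure from day 7 to day 12 in vitro with readout at day 12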
Method in brief: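 Primary rat cortical cells were plated, treated with AraC at DIV 5, then exposed to chemicals from DIV 7 through DIV 12. After fixation and immunostaining for MAP2 and synaptophysin, imaging quantified neurites, with DMSO as the negative control.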

[5] = CCTE_Mundy_HCI_Cortical_Synap_Neur_Matur_CellBodySpotCount: CCTE's Synaptogenesis and Neurite Maturation Assay in rat cortical cells for Cell Body Spot Count, Mundy Lab (AID 2284223)
Method in brief: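 Chemicals were applied to AraC-treated rat primary cortical cells at DIV 7 and measured at DIV 12. Fixed cells were labelled for MAP2, synaptophysin and nuclei, and high-content imaging gave cell body synaptophysin spot counts per neuron relative to DMSO.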

[6] = CCTE_Mundy_HCI_hNP1_Pro_ResponderAvgInten: CCTE's Proliferation Assay in human neuroprogenitor cells, Mundy Lab (AID 2284224; active means hit-call score of the fitted dose curve at least 0.9, where 1 is the maximum)
Method in brief: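 Proliferation was scored as BrdU labelling intensity in human neural progenitors derived from WA09 embryonic cells, measured 26.25 hours after chemical dosing. Activity was fitted relative to DMSO.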

[7] = UKN2_HCS_IMR90_cell_viability: Viability Assessment in the University of Konstanz (UKN) Leist Lab Neural Crest Cell Migration Assay in human induced IMR90 Pluripotent Stem Cells (UKN2) (AID 2284233);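 further: cells exposed to compound for 24 h after a 24 h migration phase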
Method in brief: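 After calcein-AM/Hoechst staining, viability is quantified by high-content fluorescence imaging, relative to DMSO, in iPSC (IMR90)-derived neural crest cells. Exposure lasts 24 h, starting after a 24 h migration period on PLO/laminin/fibronectin coating.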

[8] = CCTE_Mundy_HCI_Cortical_NOG_BPCount: CCTE's Neurite Outgrowth Assay in rat cortical cells for Branch Point Count, Mundy Lab (AID 2284237)
Method in brief: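 Measured 50.33 h after dosing, this morphology endpoint uses rat primary cortical cultures labelled for betaIII-tubulin. Branch points are quantified by high-content imaging, with DMSO as negative control and baseline.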

[9] = CCTE_Mundy_HCI_hNP1_Casp3_7: CCTE's Caspase-Glo 3/7 Assay in human neuroprogenitor cells for Apoptosis, Mundy Lab (AID 2284240)
Method in brief: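 Apoptosis is scored by activated caspase-3/7 luminescence in WA09-derived neural progenitor cells, measured 26.5 h after chemical dosing. Values represent gain of signal relative to DMSO vehicle.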

[10] = CCTE_Mundy_HCI_hNP1_CellTiter: CCTE's Cell Titer-Glo 2 Assay in human neuroprogenitor cells for Viability, Mundy Lab (AID 2284241; active means hit-call score of the fitted dose curve at least 0.9, where 1 is the maximum)
Method in brief: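 Human neural progenitor cells (hNP1, WA09-derived) were plated on poly-L-ornithine/laminin and grown 40 to 44 hours at 37 °C, 5% CO2 before chemical addition. Twenty-four hours later, ATP was measured by CellTiter-Glo luminescence; loss of signal versus DMSO indicates reduced viability.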

[11] = IUF_NPC2c_oligodendrocyte_migration_120hr: Leibniz Research Institute for Environmental Medicine (IUF) 120-hour Neural Progenitor Cell Migration Assay for Oligodendrocyte Migration (NPC2c) (AID 2284297);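 further: O4-positive oligodendrocyte migration distance divided by radial glia migration distance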
Method in brief: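 Using fetal brain neural progenitor spheres differentiating in N2 medium at 37C, compounds were present for 120 h. Oligodendrocyte migration distance, normalized to radial glia migration, was measured from imaged O4 staining.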

[12] = IUF_NPC2a_radial_glia_migration_120hr: Leibniz Research Institute for Environmental Medicine (IUF) 120-hour Neural Progenitor Cell Migration Assay for Radial Glia Migration (NPC2a) (AID 2284298)
Method in brief: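 Exposure of 0.3 mm primary hNPC spheres runs day 0 to 120 h with a half-volume medium change at day 3. Fixed cells get Hoechst staining; high-content analysis of nuclear positions yields radial glia migration distance per well, compared against DMSO controls.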

[13] = IUF_NPC2a_radial_glia_migration_72hr: Leibniz Research Institute for Environmental Medicine (IUF) 72-hour Neural Progenitor Cell Migration Assay for Radial Glia Migration (NPC2a) (AID 2284299)
Method in brief: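 Single 0.3 mm neurospheres were plated per well in N2 differentiation medium and exposed from the start of differentiation. After 72 hours, brightfield images were taken and radial glia migration from the sphere core edge was measured manually in four directions, averaged per well.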

[14] = IUF_NPC2b_neuronal_migration_120hr: Leibniz Research Institute for Environmental Medicine (IUF) 120-hour Neural Progenitor Cell Migration Assay for Neuron Migration (NPC2b) (AID 2284300)
Method in brief: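 Fetal human NPC spheres migrate on PDL/laminin during 120 h compound treatment; neuronal migration distance, glia-normalized, scored versus DMSO control.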

[15] = IUF_NPC3_neuronal_differentiation_120hr: Leibniz Research Institute for Environmental Medicine (IUF) 120-hour Neuronal Differentiation Assay (NPC3) (AID 2284301)
Method in brief: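 Value is percent TUBB3-positive neurons among Hoechst-stained nuclei in the migration area, scored by trained CNN after 120 h differentiation. Primary hNPC spheres on poly-D-lysine/laminin, N2 medium, continuous dosing from day 0, half-refeed day 3; DMSO reference.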

[16] = IUF_NPC4_neurite_length_120hr: Leibniz Research Institute for Environmental Medicine (IUF) 120-hour Neuronal Morphology Assay for Neurite Length (NPC4) (AID 2284302)
Method in brief: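 Neurite length, the mean in um across TUBB3-stained neurons, is derived by skeletonization of high-content images after 120 h differentiation. Compound exposure, 7 concentrations plus solvent control, ran from plating of hNPC spheres on poly-D-lysine/laminin, with medium half-replaced on day 3.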

[17] = IUF_NPC5_oligodendrocyte_differentiation_120hr: Leibniz Research Institute for Environmental Medicine (IUF) 120-hour Oligodendrocyte Differentiation Assay (NPC5) (AID 2284304; active means hit-call score of the fitted dose curve at least 0.9, where 1 is the maximum;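 further: primary human fetal neural progenitor spheres plated to migrate and differentiate; share of O4-positive cells among Hoechst nuclei found by CNN image analysis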)
Method in brief: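 After plating on poly-D-lysine/laminin, fetal-derived hNPC spheres differentiated for 120 h at 37C in compound-containing N2 medium, refreshed by half on day 3. O4 immunostaining over Hoechst nuclei in the migration zone gave oligodendrocyte percentage relative to DMSO.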

[18] = IUF_NPC4_neurite_area_120hr: Leibniz Research Institute for Environmental Medicine (IUF) 120-hour Neuronal Morphology Assay for Neurite Area (NPC4) (AID 2284305; active means hit-call score of the fitted dose curve at least 0.9, where 1 is the maximum)
Method in brief: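 Neurite area (pixels, nuclei excluded) of TUBB3-positive neurons from hNPC spheres differentiating 5 days under continuous exposure at 37 C, 5% CO2. High-content imaging; loss of signal versus DMSO control across 7 concentrations.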

[19] = IUF_NPC2-5_cytotoxicity_72hr: Cytotoxicity Assessment at 72 hours in the Leibniz Research Institute for Environmental Medicine (IUF) Neural Progenitor Cell Migration and Differentiation Assay for Cytotoxicity (NPC2-5) (AID 2284306; active means hit-call score of the fitted dose curve at least 0.9, where 1 is the maximum;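 further: LDH release into supernatant measured by resorufin fluorescence marking membrane damage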)
Method in brief: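 Membrane-integrity cytotoxicity at 72 h, read as LDH-driven resorufin fluorescence in supernatant. hNPC spheres from fetal cortex differentiate on coated plates in N2 medium, 37C, 5% CO2; seven serial compound concentrations plus solvent control (DMSO ≤0.1%).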

[20] = IUF_NPC2-5_cytotoxicity_120hr: Cytotoxicity Assessment at 120 hours in the Leibniz Research Institute for Environmental Medicine (IUF) Neural Progenitor Cell Migration and Differentiation Assay (NPC2-5) (AID 2284307; active means hit-call score of the fitted dose curve at least 0.9, where 1 is the maximum)
Method in brief: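 Membrane-integrity loss is quantified by LDH in supernatant after five days of exposure of migrating, differentiating human fetal NPC spheres; seven serially diluted concentrations are tested with DMSO kept at or below 0.1%.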

[21] = IUF_NPC2-5_cell_number_120hr: Cell Number Assessment at 120 hours in the Leibniz Research Institute for Environmental Medicine (IUF) Neural Progenitor Cell Migration and Differentiation Assay (NPC2-5) (AID 2284308);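 further: count of Hoechst-stained nuclei in migration zone around plated human neural progenitor spheres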
Method in brief: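 Seven-point serial dilutions plus solvent control were applied to plated 0.3 mm hNPC spheres at differentiation start, with medium half-replaced at day 3. Nuclei positive for Hoechst in the migration zone were enumerated at 120 h.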

[22] = IUF_NPC2-5_viability_120hr: Viability Assessment at 120 hours in the Leibniz Research Institute for Environmental Medicine (IUF) Neural Progenitor Cell Migration and Differentiation Assay (NPC2-5) (AID 2284312)
Method in brief: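 Alamar blue resorufin fluorescence read after 5 days of differentiation, with compound present from day 0 and replenished at day 3. Primary hNPC spheres on laminin-coated plates, 37C; seven concentrations plus solvent control, fitted against DMSO.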

[23] = CCTE_Mundy_HCI_iCellGluta_NOG_NeuriteLength: CCTE's Neurite Outgrowth Assay in iCellGluta cells for Neurite Length, Mundy Lab (AID 2284318; active means hit-call score of the fitted dose curve at least 0.9, where 1 is the maximum)
Method in brief: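 Automated high-content imaging of betaIII-tubulin (Alexa Fluor-488) and Hoechst-stained cells gave neurite length, normalized to the DMSO baseline.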

[24] = IUF_NPC1_cytotoxicity_72hr: Cytotoxicity Assessment at 72 hours in the Leibniz Research Institute for Environmental Medicine (IUF) Neural Progenitor Cell Proliferation Assay (NPC1) (AID 2284332; active means hit-call score of the fitted dose curve at least 0.9, where 1 is the maximum;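 further: rising LDH signal means more cytotoxicity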)
Method in brief: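 Membrane-integrity loss is scored from LDH released into the medium, detected as resorufin fluorescence, with activity fitted upward relative to baseline. Test material stays on human fetal-derived progenitor spheres for 72 h.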

[25] = CCTE_Mundy_HCI_iCellGluta_NOG_NeuronCount: CCTE's Neurite Outgrowth Assay in iCellGluta cells for Neuron Count, Mundy Lab (AID 2284340; active means hit-call score of the fitted dose curve at least 0.9, where 1 is the maximum;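 further: cells fixed about 48 h after compound addition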)
Method in brief: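 Neuron count read by automated high-content imaging of Hoechst 33342 and betaIII-tubulin/Alexa Fluor-488 labelling in human iPSC glutamatergic neurons. Activity fitted relative to DMSO.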

[26] = CCTE_Mundy_HCI_iCellGluta_NOG_NeuriteCount: CCTE's Neurite Outgrowth Assay in iCellGluta cells for Neurite Count, Mundy Lab (AID 2284342; active means hit-call score of the fitted dose curve at least 0.9, where 1 is the maximum;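 further: chemical exposure about 48 hours starting 2 hours after plating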)

Measured: outcome

CCOP(=S)(OCC)SCS(=O)C(C)(C)C (stereo unspecified)
inactive: all assays above
